# An excerpt weighted towards active compounds, which were near 3.2% of everything screened.
# HEK293 tox: qHTS of GLP-1 Receptor Inverse Agonists: Cytotox Screen. HEK293 cAMP-luciferase reporter cells, luminescence, 24 h. Potency, µM (series often up to 38.3 µM), without a hit: top-dose activity change, negative = inhibition, usual class: inhibitors. 0.13% of 410,000 active;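 further: loss of luciferase light is scored as toxicity; on the % scale 0 is the no-effect control and ±100 the full control effect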
#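 To flag toxic compounds, the library was rerun on cells for 24 hr at 37 deg C and 5% CO2. Viability-linked luminescence was captured 12 min after adding luciferase detection reagent.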
# GLP1R inv ag: qHTS of GLP-1 Receptor Inverse Agonists (Inhibition Mode). AID 624417, 2012. Glucagon-like peptide 1 receptor (Homo sapiens), P43220. Potency, µM (highest dose often 38.3 µM), inactives show at the top dose activity change, negative = inhibition, hits mostly inhibitors. 1.6% of 410,000 active. HEK293 GLP-1R CRE-luciferase, luminescence, 24 h; GLP-1R form is constitutively active; further: on the % scale 0 is the no-effect control and ±100 the full control effect; nearly all actives have a fitted effect of over 55% in size
# Target sequence (P43220 whole entry, looked up): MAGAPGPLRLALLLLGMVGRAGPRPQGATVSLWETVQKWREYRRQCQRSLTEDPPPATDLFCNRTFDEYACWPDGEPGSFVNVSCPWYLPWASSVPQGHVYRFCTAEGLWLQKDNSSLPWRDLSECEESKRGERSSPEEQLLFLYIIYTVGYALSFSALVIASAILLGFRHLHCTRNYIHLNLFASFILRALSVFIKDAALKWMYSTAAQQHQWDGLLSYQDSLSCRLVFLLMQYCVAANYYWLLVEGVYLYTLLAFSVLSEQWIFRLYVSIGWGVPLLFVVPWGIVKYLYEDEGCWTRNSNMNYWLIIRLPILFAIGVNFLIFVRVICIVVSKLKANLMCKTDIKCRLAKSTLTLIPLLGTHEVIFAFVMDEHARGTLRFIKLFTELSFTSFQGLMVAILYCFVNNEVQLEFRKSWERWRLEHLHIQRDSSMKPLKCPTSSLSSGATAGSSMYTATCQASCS
#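 Assay principle: reduced luminescence from a cAMP-responsive reporter in HEK293 cells co-expressing a constitutively active GLP-1R. Conditions: 24 hr compound incubation, 37 deg C, 5% CO2.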
# ClpP mod: qHTS Assay for Activators of ClpP; Potency, µM (top dose mostly 57.5 µM), without a hit: at the top dose activity change, negative = active; purified B. subtilis ClpP, FRET peptide cleavage, 20 min; 1.9% of 340,000 active; active means well fitted falling curve with a large enough effect; inconclusive means small, poorly fitted or top-dose-only effect; inactive means no such curve, though single readings can be large or run the other way; further: the source files actives as falling curves though it sought activators and does not explain the sign; nearly all actives have a fitted effect of over 65% in size
# Target sequence (P80244 whole entry, looked up): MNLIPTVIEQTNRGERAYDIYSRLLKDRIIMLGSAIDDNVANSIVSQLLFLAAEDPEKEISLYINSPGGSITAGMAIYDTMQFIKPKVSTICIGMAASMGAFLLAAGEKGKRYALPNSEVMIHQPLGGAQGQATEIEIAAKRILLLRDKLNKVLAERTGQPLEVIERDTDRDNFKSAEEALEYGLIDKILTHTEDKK
#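 Purified B. subtilis ClpP, 10 microg/mL final in Tris/HCl pH8 with KCl, BSA, glycerol and Tween-20, cleaved an Abz/nitrotyrosine-quenched decapeptide. Fluorescence (ex 320, em 430) was read at 0 and 20 min at room temperature. Delta was normalized to 5.8 microM ADEP and DMSO/no-enzyme controls.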
# GLP1R ag: qHTS of GLP-1 Receptor Agonists. 0.007% of 380,000 active. Potency, µM (top dose mostly 45.6 µM), without a hit: at the top dose activation, most hits filed as activators. HEK293 GLP-1R CRE-luciferase, luminescence, 4-6 h; cells express a hypersensitive GLP-1R form. Glucagon-like peptide 1 receptor (Homo sapiens), P43220; further: % of control where 0% means no effect
# ClpP inh valid: qHTS Assay for Activators of ClpP: Hit Validation of Inhibitors | 40% of 470 active | shares compounds with ClpP mod | Potency, µM (titrated, usually from 57.5 µM), without a hit: at the highest dose activity change, negative = inhibition, actives largely listed as inhibitors | AID 743245, 2014 | purified B. subtilis ClpP, FRET-FV substrate cleavage, 20 min; further: on the % scale 0 is the no-effect control and ±100 the full control effect; nearly all actives have a fitted effect of over 70% in size
# * = called active by the depositor; i = inactive; ? = inconclusive; nt = not tested or not shown; [ ] = another dose, or the depositor's remark. Unless noted, the call rests on the fitted dose curve; in most records, active means well fitted curve in the direction sought with a large enough effect; inconclusive means small, poorly fitted or top-dose-only effect, or another doubt; inactive means no such curve, though single readings can be large; an effect the other way counts as inactive or inconclusive. Potency means the concentration at half of the fitted maximal effect.
SMILES,HEK293 tox,GLP1R inv ag,ClpP mod,GLP1R ag,others
CC(C)N1CCOC1c1ccccc1 (centres undefined),-2%,2%,7.9µM*,-7%,ClpP inh valid=-1%
COc1cc2c(NC3CCN(C(C)C)CC3)nc(N3CCCN(C)CC3)nc2cc1OCCOCCN(C)C,nt,nt,4%,nt,
Cc1cccc(NC(=O)CN2C(=O)COc3ccc(S(=O)(=O)N4CCC(C)CC4)cc32)c1C,-1%,-1%,-1%,nt,
O=C(Nc1ccc(Br)cc1)c1cc(-c2cccs2)nc2ccccc12,-2%,4%,38%,nt,ClpP inh valid=24µM*
CCCCCn1c(=O)[nH]c2cc(C(=O)NCCCN3CCC(C)CC3)ccc2c1=O,-25%,-15%,28µM*,-8%,
Cn1nc(-c2ccccc2F)c2cc(C(=O)NCCc3ccc(Cl)cc3)sc21,1%,?,5%,nt,
CC(C)CNC(=O)NC1C(NC(=O)NCC(C)C)N(C)C(=O)N1C (centres undefined),15%,3%,44%,1%,ClpP inh valid=0%
CCN(C(=O)c1ccc(C)c(Br)c1)c1ccccc1,1%,10µM*,nt,10%,
COc1ccc(CCNC(=O)C2CCN(c3nc4ccccc4nc3C(F)(F)F)CC2)c(OC)c1,4%,4%,-1%,nt,
CCN(CC)S(=O)(=O)c1cccc2c(N(C)C)cccc12,11%,?,3.5µM*,5%,ClpP inh valid=-4%
O=C(NCc1ccco1)c1ccc(Cn2c(SCc3ccccc3)nc3cccnc32)cc1,1%,3%,4%,nt,
Cc1cccc(C)c1NC(=O)COC(=O)COc1ccc2c(C)cc(=O)oc2c1,9%,11%,80%,4%,ClpP inh valid=-28%
CCN(CC)S(=O)(=O)c1ccc(NC(=O)Cn2ncc3c([nH]c4ccccc43)c2=O)cc1,3%,?,-22%,nt,
COc1ccc(CCNC(=O)c2cc(Sc3cccc(Cl)c3)nc3ccccc23)cc1OC,-4%,?,-16%,nt,
CN1CCN(c2ccc(NC(=O)CSc3nnnn3-c3ccccc3Cl)cc2)CC1,-6%,5µM*,-1%,-1%,
S=C(Nc1ccccc1Cl)NC1CCN(Cc2ccccc2)CC1,-13%,?,-5%,-20%,
Cc1ccccc1N(CC(=O)Nc1ccc(S(=O)(=O)N2CCOCC2)cc1)S(C)(=O)=O,2%,-1%,45%,3%,ClpP inh valid=1%
Cc1ccc(Cn2c(CO)cnc2SCC(=O)NCc2ccccc2Cl)cc1,-19%,-23%,3%,nt,
CC1=C(C(=O)Nc2ccccc2)C(c2ccc(C)cc2)N=C(Nc2nc3ccccc3o2)N1 (centres undefined),?,?,5µM*,-13%,ClpP inh valid=24µM*
CCOc1ccc(Br)cc1C1C(C(=O)OC)=C(C)NC2=C1C(=O)c1ccccc12 (centres undefined),3%,8%,-2%,nt,
Cc1ccc(F)cc1NC(=O)Cn1c(C)cc(C)c(C#N)c1=O,3%,12%,-19%,nt,
c1ccc2c(N3CCOCC3)nc(N3CCOCC3)nc2c1,62%,22%,3.2µM*,7%,ClpP inh valid=24µM*
COc1ccc(-c2nc(C#N)c(N3CCN(c4ccccc4)CC3)o2)cc1,-5%,-6%,5%,1%,
O=C(Nc1cccc(Cl)c1)c1nc[nH]c1C(=O)NCc1ccccc1,-5%,3%,213%,-5%,ClpP inh valid=?
CC(=O)NS(=O)(=O)c1cccnc1Nc1cccc(Cl)c1C,-2%,12%,1%,-7%,
SMILES,HEK293 tox,GLP1R inv ag,ClpP mod,GLP1R ag,others
COc1cc2ccccc2cc1C(=O)NCC(c1cccs1)N(C)C (centres undefined),2%,?,3.2µM*,13%,ClpP inh valid=?
COc1ccc2cc(C(=O)NCc3ccco3)c(=O)oc2c1,-4%,32%,10µM*,0%,ClpP inh valid=22µM*
COc1cc2c(cc1NC(=O)CN1CCN(S(=O)(=O)c3ccccc3F)CC1)oc1ccccc12,-12%,-21%,3.5µM*,0%,ClpP inh valid=?
CCC(C)(C)C1CCC2(CC1)NC(=O)N(CC(=O)NCCCc1ccccc1)C2=O (centres undefined),-9%,?,1%,-5%,
O=C(Nc1cc([N+](=O)[O-])ccc1Cl)C(Sc1ccccc1)c1ccccc1 (centres undefined),22%,?,-12%,0%,
CCOc1cc(S(=O)(=O)n2ccnc2C(C)C)ccc1Cl,0%,4%,0%,nt,
O=c1c2ccccc2nc2n1CCCCN2,-4%,12%,4µM*,-3%,ClpP inh valid=24µM*
CCCN1CNc2c(c(=O)[nH]c(=S)n2CCc2ccc(C)cc2C)C1,nt,nt,-1%,nt,
COc1cc(/C=C/C(=O)Nc2nc3ccc(S(=O)(=O)N(C)C)cc3s2)cc(OC)c1OC,-3%[1.53 µM],12%,7.9µM*,9%,
CC1(C)Cc2c(C#N)c(SCC(=O)O)nc(N3CCOCC3)c2CO1,12%,1%,nt,0%,
CC(C)CCN(Cc1ccco1)C(=O)c1cc2c(Cl)nc3ccccc3c2s1,3%,3%,-14%,2%,
COc1ccc2cc(C(=O)NC3CCCCC3)c(=O)oc2c1,-3%,0%,2.2µM*,5%,ClpP inh valid=22µM*
COc1cc2ccccc2cc1C(=O)Nc1ccc(Br)cn1,10%,11%,3.5µM*,-5%,ClpP inh valid=?
Cc1ccc(NS(=O)(=O)c2cccc(C(=O)N3CCCCC3)c2)cc1,-10%,?,77%,21%,ClpP inh valid=0%
O=C(NCCN1CCOCC1)c1sc2cc(Cl)ccc2c1Cl,-2%,-16%,0%,23%,
COc1ccc(-c2nc(CSCC(=O)NC3CC3)c(C)o2)cc1OC,9%,41%,3%,8%,
COc1ccc(N2C(=O)NC3CC2(C)Oc2ccc(Br)cc23)cc1OC (centres undefined),-4%,-1%,177%,0%,ClpP inh valid=0%
Clc1cc2nc3ccccn3c2cc1Cl,64%,27%,8.9µM*,-2%,ClpP inh valid=19µM*
O=C(Nc1ccc(F)cc1)N1CCN2C(=O)c3ccccc3C12c1ccccc1 (centres undefined),-2%,0%,4µM*,-3%,ClpP inh valid=1%
O=C(O)CCc1ccc(-c2cccs2)o1,0%,0%,-9%,-2%,
CCCCCCc1cc2cc(-c3nnc(-c4ccccc4O)o3)c(=O)oc2cc1O,134%,8%,0%,1%,
NCCCC[C@H](NC(=O)[C@@H]1CCCN1C(=O)[C@@H]1CSSC[C@H](NC(=O)CNC(=O)CNC(=O)CN)C(=O)N[C@@H](Cc2ccc(O)cc2)C(=O)N[C@@H](Cc2ccccc2)C(=O)N[C@@H](CCC(N)=O)C(=O)N[C@@H](CC(N)=O)C(=O)N1)C(=O)NCC(N)=O,nt,nt,nt,0%,
CCN(CC)S(=O)(=O)c1ccc2c(c1)N(CC(=O)Nc1ccc(F)cc1F)C(=O)C1CCCN21 (centres undefined),5%,21%,3%,nt,
CCOc1ccc(C2C=C(c3ccc(C)cc3)Nc3nnnn32)cc1 (centres undefined),i,?,10µM*,3%,ClpP inh valid=-11%
COC(=O)Nc1c(-c2ccccc2)nc2ccccn12,-25%,3%,7.9µM*,2%,ClpP inh valid=27µM*
CC1CCN(S(=O)(=O)c2ccc(NC(=O)c3cccs3)cc2)CC1,-19%,?,127%,1%,ClpP inh valid=-1%
